# Measured values taken from the supplement of paper PMC9135407.
# Where “and” joins values, the source holds several entries; their conditions need not be identical. Identical values can stand only once. Counter-ions that a name gives are not always drawn. Among all 5,800 compounds or so, about 620 (11%) showed activity. What follows is part of a selection rich in actives, with near analogues and random picks from the rest. Values without a mark were called inactive.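 How the source made its calls: active = score above a cut-off or among the top three wells of a plate; in these data no inactive exceeds 0.85.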
# Test system: primary human hepatic stellate cells (donor 1)
# Assay: scaled lipid accumulation score (0 = DMSO-like, 1 = nortriptyline-like); higher = stronger HSC inactivation (lipid re-accumulation), active = hit call of the paper
# Settings: 48 h
# [1] = library stock concentration: 1 mM
# [2] = library stock concentration: 10 mM
# [3] = library stock concentration: 6.4 mM
# [4] = library stock concentration: 3.33 mM
# [5] = library stock concentration: 80 uM
# [6] = library stock concentration: 400 uM
# [7] = library stock concentration: 2 mM
structure (smiles),measurement,setting,value
O=C(O)CCC/C=C\C[C@H]1C(=O)C=C[C@@H]1/C=C/[C@@H](O)COc1ccccc1 [16-phenoxy tetranor Prostaglandin A2],scaled lipid accumulation score,[1],≤ 0
CCCCCCCCCCCCCCCC(=O)OC[C@H](COP(=O)([O-])OCC[N+](C)(C)C)OC(=O)CCCCCCCC(=O)O,scaled lipid accumulation score,[1],≤ 0
CC(C)(C)[C@]1(O)CCN2C[C@H]3c4ccccc4CCc4cccc(c43)[C@@H]2C1,scaled lipid accumulation score,[2],0.691
CC(C)(C)[C@]1(O)CCN2C[C@H]3c4ccccc4CCc4cccc(c43)[C@@H]2C1 [(+)-Butaclamol hydrochloride],scaled lipid accumulation score,[2],0.672
CCCCC[C@H](O)/C=C/C=C\CCCCCCCC(=O)O,scaled lipid accumulation score,library stock concentration: 100 uM,≤ -0.021
CCCCCC(=O)/C=C/[C@@H]1[C@@H](C/C=C\CCCC(=O)O)[C@@H](O)C[C@H]1O [15-keto Prostaglandin F2.alpha.],scaled lipid accumulation score,[1],≤ 0
Clc1ccc2c(c1)C(N1CCNCC1)=Nc1ccccc1O2 [Amoxapine] [listing 1 of 4 here],scaled lipid accumulation score,[2],1.05 (active)
Clc1ccc2c(c1)C(N1CCNCC1)=Nc1ccccc1O2,scaled lipid accumulation score,[2],0.843
Clc1ccc2c(c1)C(N1CCNCC1)=Nc1ccccc1O2 [Amoxapine] [listing 2 of 4 here],scaled lipid accumulation score,[3],0.886 (active)
CCN(CC)CCCCN1c2ccccc2Oc2ccc(Cl)cc21 [10-DEBC hydrochloride],scaled lipid accumulation score,[2],0.5
CCN(CC)CCCCN1c2ccccc2Oc2ccc(Cl)cc21 [Akt Inhibitor X],scaled lipid accumulation score,[4],0.225
Clc1ccc2c(c1)C(N1CCNCC1)=Nc1ccccc1O2 [Amoxapine] [listing 3 of 4 here],scaled lipid accumulation score,[3],0.598
Clc1ccc2c(c1)C(N1CCNCC1)=Nc1ccccc1O2 [Amoxapine] [listing 4 of 4 here],scaled lipid accumulation score,,0.863 (active)
CC(=O)NNC(=O)N1Cc2ccccc2Oc2ccc(Cl)cc21,scaled lipid accumulation score,[2],≤ 0 and ≤ -0.006
"Nc1ncnc2c1ncn2[C@@H]1O[C@@H]2COP(=O)(O)O[C@H]2[C@H]1O [Adenosine 3',5'-cyclic monophosphate]",scaled lipid accumulation score,[2],0.281
NC(C(=O)O)C(O)C(=O)O (racemic) [DL-threo-beta-hydroxyaspartic acid],scaled lipid accumulation score,[2],≤ -0.07
O=C[C@@H]1CCCN1C(=O)[C@@H]1CCCN1C(=O)OCc1ccccc1 [Z-prolyl-prolinal],scaled lipid accumulation score,library stock concentration: 15.1 mM,0.107
CO/N=C(\C(=O)N[C@@H]1C(=O)N2C(C(=O)O)=C(CSC(=O)c3ccco3)CS[C@H]12)c1csc(N)n1,scaled lipid accumulation score,[2],≤ 0
CO/N=C(\C(=O)N[C@@H]1C(=O)N2C(C(=O)O)=C(CSC(=O)c3ccco3)CS[C@H]12)c1csc(N)n1 [Ceftiofur HCl],scaled lipid accumulation score,[4],0.015
same,scaled lipid accumulation score,[2],≤ 0
CC[C@H]1OC(=O)[C@H](C)[C@@H](O[C@H]2C[C@@](C)(OC)[C@@H](O)[C@H](C)O2)[C@H](C)[C@@H](O[C@@H]2O[C@H](C)C[C@H](NC)[C@H]2O)[C@](C)(O)C[C@@H](C)CN(C)[C@H](C)[C@@H](O)[C@]1(C)O,scaled lipid accumulation score,[2],0.363
Cc1ccc2c(c1)C(=O)C1(O)CCN(c3ccccc3)C1=N2 (configuration not stated) [Blebbistatin],scaled lipid accumulation score,library stock concentration: 17.1 mM,0.072
Cc1ccc2c(c1)C(=O)C1(O)CCN(c3ccccc3)C1=N2 (configuration not stated),scaled lipid accumulation score,[1],≤ 0
same,scaled lipid accumulation score,[2],≤ -0.006
"CCCCC[C@H](O)/C=C/[C@@H]1[C@@H](C/C=C\CCCCCC(=O)O)[C@@H](O)C[C@H]1O [1a,1b-dihomo Prostaglandin F2.alpha.]",scaled lipid accumulation score,[1],≤ 0
"CCCCC(C)(C)[C@H](O)/C=C/[C@H]1C=CC(=O)[C@@H]1CCCCCCC(=O)O [16,16-dimethyl Prostaglandin A1]",scaled lipid accumulation score,[1],≤ 0
CCCCCCCC/C=C/CCCCCCCC(=O)O [Elaidic Acid],scaled lipid accumulation score,[1],≤ 0
C(=C/CCNC)(/c1c(cccc1)CC2)\c3c2cccc3 [Nortriptyline],scaled lipid accumulation score,library stock concentration: 7.6 mM,0.971 (active)
Cl.C(=C\CCNC)(/c1c(cccc1)CC2)\c3c2cccc3 [Nortriptyline hydrochloride],scaled lipid accumulation score,,1.13 (active)
CNCCC=C1c2ccccc2CCc2ccccc21.Cl,scaled lipid accumulation score,[2],1.02 (active)
CNCCC=C1c2ccccc2CCc2ccccc21 [Nortriptyline],scaled lipid accumulation score,[2],0.72
c1ccc(\C(\c2c3cccc2)=C\CCNC)c(C=C3)c1 [Norcyclobenzaprine],scaled lipid accumulation score,,1.13 (active)
OCc1ccccc1,scaled lipid accumulation score,[2],≤ 0
CC(=O)N[C@@H](Cc1c[nH]c2ccccc12)C(N)=O [Acetyltryptophanamide],scaled lipid accumulation score,[2],≤ 0
COc1ccc2c(Oc3ccc(NC(=O)c4c(C)n(CC(C)(C)O)n(-c5ccccc5)c4=O)nc3)ccnc2c1,scaled lipid accumulation score,[4],≤ 0
same,scaled lipid accumulation score,[2],≤ 0
C[C@H](Cc1ccc(O)c(O)c1)[C@@H](C)Cc1ccc(O)c(O)c1,scaled lipid accumulation score,[2],≤ -0.055
COCCCN1CCC(NC(=O)c2cc(Cl)c(N)c3c2OCC3)CC1 [Prucalopride Succinat],scaled lipid accumulation score,[4],0.028
same,scaled lipid accumulation score,[2],0.03
COCCCN1CCC(NC(=O)c2cc(Cl)c(N)c3c2OCC3)CC1 [Prucalopride],scaled lipid accumulation score,[4],≤ 0
same,scaled lipid accumulation score,[2],≤ 0
CC1(C)O[C@H]2CC(=O)OC[C@]23[C@H]2CC[C@@]4(C)[C@H](c5ccoc5)OC(=O)[C@H]5O[C@]54[C@]2(C)C(=O)C[C@@H]13 [Limonin],scaled lipid accumulation score,[4],≤ 0
same,scaled lipid accumulation score,[2],0.008
O=C(O)CCC/C=C/C[C@@H]1[C@@H](CC[C@@H](O)CCc2ccccc2)[C@H](O)C[C@@H]1O [5-trans Latanoprost (free acid)],scaled lipid accumulation score,[1],≤ 0
O=C1O[C@H]([C@@H](O)CO)C([O-])=C1O.[Na+] [Sodium ascorbate],scaled lipid accumulation score,[4],≤ 0
same,scaled lipid accumulation score,[2],≤ -0.001
CCCCC[C@H](O)/C=C/[C@H]1C(=O)C[C@H](O)[C@@H]1C/C=C\CCCC(=O)OCC(O)CO (some centres not stated) [Prostaglandin D2-1-glyceryl ester],scaled lipid accumulation score,[1],≤ 0
CN1C(=O)C(Cc2c[nH]c3ccccc23)NC1=S (configuration not stated) [Necrostatin-1],scaled lipid accumulation score,[5],0.008
same,scaled lipid accumulation score,[6],≤ 0
same,scaled lipid accumulation score,[7],≤ 0
same,scaled lipid accumulation score,[4],≤ -0.009 and ≤ 0
same,scaled lipid accumulation score,[2],≤ 0 and 0.03
CCCc1c(OCCCCc2nnn[nH]2)ccc(C(C)=O)c1O,scaled lipid accumulation score,[1],≤ 0 and ≤ -0.021
same,scaled lipid accumulation score,[2],0.011
COc1cc2c(cc1OC)-c1c/c(=N\c3c(C)cc(C)cc3C)n(C)c(=O)n1CC2 [Trequinsin hydrochloride],scaled lipid accumulation score,[2],0.494 and 0.174
COc1cc2c(cc1OC)-c1c/c(=N\c3c(C)cc(C)cc3C)n(C)c(=O)n1CC2 [Trequinsin],scaled lipid accumulation score,library stock concentration: 4.9 mM,0.164
same,scaled lipid accumulation score,library stock concentration: 12.3 mM,0.244
C#CC(N)CCC(=O)O (configuration not stated) [gamma-Acetylinic GABA],scaled lipid accumulation score,[2],0.037
"C1CCC2(CC1)CCNCC2 [4,4-Pentamethylenepiperidine hydrochloride]",scaled lipid accumulation score,[2],0.028
CCCCCCCCCCCCCCCCCCCCCC(=O)NCCS(=O)(=O)O [N-Docosanoyl Taurine],scaled lipid accumulation score,[1],≤ 0
C(=C/CCNC)(/c1c2cccc1)\c3c(cccc3)CC2.Cl [Nortriptyline hydrochloride],scaled lipid accumulation score,[2],1.04 (active)
N[C@H]1CCN(O)C1=O,scaled lipid accumulation score,[2],≤ 0
NCc1cccc2ccncc12 [8-Isoquinoline methanamine (hydrochloride)],scaled lipid accumulation score,[1],0.003
CCCCCCNC(=O)Nc1ccc(S(=O)(=O)Nc2ccc(CCNC[C@H](O)COc3ccc(O)cc3)cc2)cc1,scaled lipid accumulation score,[2],0.462
O=C(O)CCCCCC[C@H]1C(=O)C[C@@H](O)[C@@H]1/C=C/[C@@H](O)Cc1ccccc1 [16-phenyl tetranor Prostaglandin E1],scaled lipid accumulation score,[1],0.017
CCCCCCCCCCCCCCCC(=O)OC[C@H](COP(=O)([O-])OCC[N+](C)(C)C)OC(=O)CCCC(=O)/C=C/C(=O)O,scaled lipid accumulation score,[1],0.034
O=C1C(Cl)=C(N2CCOCC2)C(=O)N1c1ccc(Cl)c(Cl)c1,scaled lipid accumulation score,[4],≤ -0.009
same,scaled lipid accumulation score,[2],≤ 0
COCC(=O)NC/C=C/c1ccc2ncnc(Nc3ccc(Oc4ccc(C)nc4)c(C)c3)c2c1 [listing 1 of 2 here],scaled lipid accumulation score,[5],≤ 0
same,scaled lipid accumulation score,[6],≤ 0 and ≤ -0.005
same,scaled lipid accumulation score,[7],≤ 0 and ≤ -0.005
same,scaled lipid accumulation score,[2],0.108
COCC(=O)NC/C=C/c1ccc2ncnc(Nc3ccc(Oc4ccc(C)nc4)c(C)c3)c2c1 [listing 2 of 2 here],scaled lipid accumulation score,[2],1.46 (active)
COc1ccc(Nc2ncnc3ccc(OC)cc23)cc1 [MPMQ hydrochloride],scaled lipid accumulation score,[2],0.051
NC1=NCCN1CC(=O)O [Cyclocreatine],scaled lipid accumulation score,[2],≤ 0
CCCCCCCCCCCCCCCC(=O)NCCS(=O)(=O)O [N-Palmitoyl Taurine],scaled lipid accumulation score,[1],≤ 0
CCCS(=O)(=O)Nc1ccc(F)c(C(=O)c2c[nH]c3ncc(Cl)cc23)c1F [listing 1 of 2 here],scaled lipid accumulation score,[5],≤ 0
same,scaled lipid accumulation score,[6],≤ 0 and 0.028
same,scaled lipid accumulation score,[7],≤ 0 and 0.042
same,scaled lipid accumulation score,[4],≤ 0
same,scaled lipid accumulation score,[2],≤ 0
"CCCS(=O)(=O)Nc1ccc(F)c(C(=O)c2c[nH]c3ncc(-c4ccc(Cl)cc4)cc23)c1F [Vemurafenib (PLX4032, RG7204)]",scaled lipid accumulation score,[4],≤ 0
same,scaled lipid accumulation score,[2],≤ 0
CCCS(=O)(=O)Nc1ccc(F)c(C(=O)c2c[nH]c3ncc(Cl)cc23)c1F [listing 2 of 2 here],scaled lipid accumulation score,[2],1.16 (active)
Cc1noc(-c2ccc(CSCCC(=O)O)cc2)c1NC(=O)OC(C)c1ccccc1Cl (configuration not stated),scaled lipid accumulation score,[4],0.003
same,scaled lipid accumulation score,[2],≤ 0
CCCCCCCOC(=O)Cc1c(C)n(C(=O)c2ccc(Cl)cc2)c2ccc(OC)cc12 [Indomethacin heptyl ester],scaled lipid accumulation score,[1],0.015
